Data: PubChem BioAssay AID1845224 (National Center for Advancing Translational Sciences (NCATS), 2023)
Results filed as inconclusive are left out. Where a call stands in place of a potency, no number is given. Calls of active or inactive are those of the source. Calls come from the whole dose curve; as a rule, active = well fitted curve in the direction sought with a large enough effect; inconclusive = small, poorly fitted or top-dose-only effect, or another doubt; inactive = no such curve, though single readings can be large or run the other way.

Tested on: NanoLuc luciferase (engineered Oplophorus gracilirostris luciferase)
Assay: Confirmatory Nanoluciferase (NLuc) qHTS assay for identification of artifact compounds.
Conditions: secreted NLuc in S16 cell medium, luminescence, 5 min; series mostly up to 39 µM
From the text: PI: Alexander Tropsha Ph.D. UNC Eshelman School of Pharmacy University of North Carolina, Chapel Hill, North Carolina Hits from high-throughput screening (HTS) of chemical libraries are often false positives due to their interference with the assay detection technology. In response to this problem, we generated the largest publicly available library of chemical liabilities and developed a free webtool to predict HTS artifacts, both of which are described herein. More specifically, we generated, curated, and integrated HTS datasets for thiol reactivity, redox activity, and luciferase (firefly and nano) activity. Using these curated datasets, we developed and validated several Quantitative Structure-Interference Relationship (QSIR) models to predict nuisance behavior. […] These models were employed for virtual profiling of the National Center for Advancing Translational Science's (NCATS) in-house library, and 256 compounds for each assay were selected for the experimental validation of nuisance behavior. The BA for these external predictions ranged from 58 to 78% for compounds within the applicability domains of the models. […] The models developed in this study, along with aggregation models previously developed by our group (SCAM Detective) were implemented in "Liability Predictor," an online tool which may be used as part of chemical library design or for triaging HTS hits. Both the models and the curated datasets are publicly available at https://liability.mml.unc.edu/.
PROTOCOL TABLE SEQUENCE No. (e.g., 1, 2, 3, etc.); PARAMETER (e.g., Cells, Incubation, Reagent, etc.); VALUE; DESCRIPTION. 1; Reagent; 2 uL; Nanoluciferase media. 2; Compounds and control; 16 nL; Kalypsis pin tool (Wako USA) equipped with a 1536-well pin head. 3; Incubation; 15 min. 4; Reagent; 2 uL; Luciferase enzyme. 5; Incubation; 5 min. 6; Detection; Luminescence, ViewLux microplate reader. NOTES (numbers refer to Sequence numbers above) 1. Medium was collected from the culture flasks of NLuc-expressing S16 cells (80% confluent) prior to cell plating, filtered through a 0.22um filter, and frozen at -20C prior to use. Media was diluted (1:55) and 2 uL was dispensed into all wells of a 1536-well assay plate (solid-bottom white plate; Greiner Bio One, Monroe, NC). 2. A Wako Pin-tool (Wako Automation, Richmond, VA) was used to transfer 16 nL of compounds (consisting of 7-plates in qHTS format, final concentration range 18.3 nM to 114 uM) or control Cilnidipine (final concentration range 623 nM to 80 uM). 3. 15 min. incubation at room temperature protected from light. 4. 2 uL of NLuc substrate (1:100 in Nano-Glo luciferase buffer; Nano-Glo luminescence assay, Promega, Madison, WI) was dispensed for a final assay volume of 4 uL. 5. Plates were centrifuged (121xg, 15 seconds) and incubated for 5 minutes. 6. Samples were read for luminescence on a ViewLux CCD imager (PerkinElmer). Data were normalized to no-enzyme (0% activity) and no-inhibitor (DMSO; 100%) controls and the resulting percent inhibition data were fitted to a 4-parameter Hill equation using NCATS in-house software.
Potency is the fitted concentration of half-maximal effect.

SMILES | Potency
CCOc1ccc(OCC)c(NS(=O)(=O)c2c(C)[nH]c(=O)[nH]c2=O)c1 | inactive
CCOc1ccc(CCNC(=O)c2cnc3c(-c4ccccc4)c(C)nn3c2C)cc1OCC | inactive
CCOC(=O)c1ccc(N2C(=O)c3n[nH]c(-c4ccco4)c3C2c2ccc(F)cc2)cc1 (stereo not given) | inactive
CC1=CC23C(=O)C(C=C(CO)[C@@H](O)[C@]2(O)[C@H]1O)[C@H]1[C@@H](C[C@H]3C)C1(C)C (stereo not given in full) | inactive
COc1ccc(CNC(=O)C(=O)NCC(c2ccco2)S(=O)(=O)c2ccc(C)cc2)cc1 (stereo not given) | inactive
O=C(CSc1nc(-c2ccccc2)cn1-c1ccccc1)Nc1ccccc1 | inactive
Cc1cc(C)cc(-n2c(SCC(=O)N3CCCCCC3)nc3c([nH]c4ccccc43)c2=O)c1 | inactive
CCc1cccc(NC(=O)Cn2c(=O)n3nc(-c4cccc(F)c4)nc3c3ccccc32)c1 | inactive
COc1ccccc1-c1nc2cc(NC(=O)c3ccccc3Cl)ccc2o1 | inactive
CCOC(=O)c1c(S(=O)(=O)N2CCCC(C(=O)NCc3ccc(F)cc3)C2)c(C)n(CC)c1C (stereo not given) | inactive
Cc1cc(C)cc(NC(=O)CSc2oc(-c3cccs3)nc2S(=O)(=O)c2ccccc2)c1 | inactive
Cc1ccc(N2CC(NC(=O)C(=O)c3c[nH]c4ccccc34)CC2=O)cc1 (stereo not given) | inactive
O=S(=O)(Nc1cccc2cccnc12)c1ccccc1 | inactive
CCN(CCCNC(=O)CSc1cc(=O)n(C)c2ccccc12)c1ccccc1 | inactive
CCCCn1c(SCC(=O)Nc2ccc(F)cc2)nc2c(sc3ccccc32)c1=O | inactive
Cc1cc(O)cc(O)c1C(=O)O | inactive
O=C(Nc1ccc(-c2nc3ccccc3[nH]2)cc1)c1ccc(Cl)c(Cl)c1 | inactive
CC1(C)OC2CC(=O)OCC23C1CC(=O)C1(C)C3CC[C@@]2(C)[C@H](c3ccoc3)OC(=O)C3OC312 (stereo not given in full) | inactive
Brc1ccc2nc(SCCOc3ccccc3)[nH]c2c1 | inactive
Cc1ccc(CNc2ncnc3onc(-c4ccc(F)cc4)c23)cc1 | inactive

SMILES | Potency
COc1ccc(C2=Nn3c(nnc3-c3cccc(OC)c3)SC2)cc1 | inactive
COc1ccccc1Oc1coc2cc(O)ccc2c1=O | inactive
CCOC(=O)C1CCN(C(=O)Cn2c(=O)oc3cc(S(=O)(=O)N4CCC(C)CC4)ccc32)CC1 | inactive
CCOC(=O)c1ccc(N2C(=O)c3[nH]nc(-c4ccc(C)cc4)c3C2c2ccc(O)cc2)cc1 (stereo not given) | inactive
O=C1NC(=O)/C(=C/c2cccn2-c2ccc(P(=O)(O)O)cc2)N1 | inactive
O=c1c2ccccc2nc2sc(Nc3ccc(Br)cc3)nn12 | inactive
COc1cccc(CNS(=O)(=O)c2cnc(N)nc2)c1 | inactive
Cc1ccc(CNCc2cn[nH]c2-c2ccc(C)cc2)cc1 | inactive
Cc1oc(-c2cccc(Br)c2)nc1CSc1nc2ncccc2[nH]1 | 8.64 µM (active)
Cc1cc(NC(=O)Nc2cccc(-c3ccncc3)n2)ccc1Cl | inactive
COc1ccc(-c2c3c(=O)n(C)c(=O)n(C)c3c3n2-c2ccccc2NC3c2ccccc2OC)cc1 (stereo not given) | inactive
CCCNC(=O)N1CCCN(S(=O)(=O)c2ccc3c(ccn3CC)c2)CC1 | inactive
Cc1ccc2nc(-c3cccnc3)c(Nc3ccccc3C)n2c1 | inactive
O=C(CSc1ccnc(=O)[nH]1)NCc1ccc(F)cc1 | inactive
Cc1cccn2c(=O)c3cc(C(=O)NCc4ccccc4)c(=N)n(CCOCCO)c3nc12 | inactive
COc1ccc(-c2cc(C(=O)Nc3cc(C(F)(F)F)ccc3Cl)no2)cc1 | inactive
O=C(COc1ccc(Cl)cc1)Nc1ccc2nc(SCC(=O)N3CCCC3)sc2c1 | inactive
CNS(=O)(=O)c1cn(CC(=O)N2CCN(c3ccc(C(C)=O)cc3)CC2)cc1S(=O)(=O)NC | inactive
Cc1ccc(NC(=O)c2nc(-c3ccncc3)no2)c(Cl)c1 | inactive
OCC(O)C(O)C(OC1OC(CO)C(O)C(O)C1O)C(O)CO (stereo not given) | inactive
